Data on 32 compounds can be found in PubChem BioAssay (NCATS).

Records with an inconclusive call do not appear. A call without a number means that no potency is given here. Activity calls are given as the source filed them. Calls follow the shape of the dose curve; as a rule, active = well fitted inhibition curve with a large enough effect; inconclusive = small, poorly fitted or top-dose-only effect; inactive = flat fitted curve, though single readings scatter.
Potency is read from the fitted curve at half-maximal effect.

The subject of one assay is NIH3T3. Briefly: qHTS assay to identify novel small-molecules to repurpose for Merkel cell carcinoma treatment (AID 1296009). Also: nearly all actives have a fitted effect of over 60% in size. The settings on record: MCC and control cell lines, CellTiter-Glo viability, 72 h; at 44.8 µM (top of the series). The gist of the method:
(§1)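 Cells were incubated with compound for 72 hr at 37 degree celsius before CellTiter-Glo addition. Luminescence was normalized with no-cell wells as full cytotoxicity and DMSO as baseline.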
In general terms: qHTS replaces the single test concentration by a dilution series.
Take `CCOc1ccccc1C(N)=O`: the compound was classed as inactive.

With `CC1(COc2ccc(CC3SC(=O)NC3=O)cc2)CCCCC1` (stereo not drawn), the compound was classed as inactive.

As to `C=C1c2cccc(O)c2C(O)=C2C(=O)[C@]3(O)C(O)=C(C(N)=O)C(=O)[C@@H](N(C)C)[C@@H]3[C@@H](O)[C@H]12`, the call was inactive.

The subject of the next assay is UISO. The description is as above. The following applies: MCC and control cell lines, CellTiter-Glo viability, 72 h; series mostly up to 46 µM. The gist of the method:
as §1
For orientation: ATP-based viability assays read luminescence as a measure of living cells.
As to `CCCN(CCC)S(=O)(=O)c1ccc(C(=O)O)cc1`, the Potency entry was “inactive”.

Consider `CC(C)Cc1ccc(CC(=O)O)cc1`, for which the Potency result was “inactive”.

For the compound `c1ccc(CC2=NCCN2)cc1`, the Potency entry was “inactive”.

With `CC(C)[N+](C)(C)CC(O)COc1cccc2ccccc12` (stereo not drawn), the Potency result was “inactive”.

With `CC(C)(C)NCC(O)COc1cccc2c1C[C@H](O)[C@H](O)C2` (stereo partly drawn), the Potency result was “inactive”.

On to `OCc1ccccn1`, for which the Potency entry was “inactive”.

Turning to `Cc1cc(C)cc(OCC2CNC(=O)O2)c1` (stereo not drawn), the Potency entry is “inactive”.

With `C[C@H]1O[C@@H](O[C@H]2CC[C@@]3(C)[C@H](CC[C@@H]4[C@@H]3C[C@@H](O)[C@]3(C)[C@@H](C5=CC(=O)OC5)CC[C@]43O)C2)C[C@H](O)[C@@H]1O[C@H]1C[C@H](O)[C@H](O[C@H]2C[C@H](O)[C@H](O[C@@H]3O[C@H](CO)[C@@H](O)[C@H](O)[C@H]3O)[C@@H](C)O2)[C@@H](C)O1`, the Potency was 299 nM (active).

Turning to `CC(=O)OCC1=C(C(=O)O)N2C(=O)[C@@H](NC(=O)CSc3ccncc3)[C@H]2SC1`, the Potency entry was “inactive”.

As for `CC(=O)NCCCCCC(=O)O`, the Potency entry is “inactive”.

With `O=C1C(CCS(=O)c2ccccc2)C(=O)N(c2ccccc2)N1c1ccccc1` (stereo not drawn), the Potency result is “inactive”.

As for `NS(=O)(=O)c1ccc(Cl)c(S(N)(=O)=O)c1`, the Potency entry is “inactive”.

Take `NCCNc1cccc2ccccc12`: the Potency result is “inactive”.

For `C[N+]12CCC(CC1)C(OC(=O)C(O)(c1ccccc1)c1ccccc1)C2` (stereo not drawn), the Potency result is “inactive”.

On to `CCN1CCN(C(=O)N[C@@H](C(=O)N[C@@H]2C(=O)N3C(C(=O)O)=C(CSc4nnnn4C)CS[C@H]23)c2ccc(O)cc2)C(=O)C1=O`, for which the Potency entry is “inactive”.

Consider `O=C(O)P(=O)(O)O`, for which the Potency entry was “inactive”.

With `O=S(c1cc(Cl)cc(Cl)c1O)c1cc(Cl)cc(Cl)c1O`, the Potency result is “inactive”.

As to `C=C1c2cccc(O)c2C(O)=C2C(=O)[C@]3(O)C(O)=C(C(N)=O)C(=O)[C@@H](N(C)C)[C@@H]3[C@@H](O)[C@H]12`, the Potency result was “inactive”.

With `Nc1ccc(C(=O)NCC(=O)O)cc1`, the Potency entry was “inactive”.

For the compound `CN1CCN(C2=Nc3ccccc3Sc3ccc(Cl)cc32)CC1`, the Potency entry is “inactive”.

Take `C#C[C@]1(O)CC[C@H]2[C@@H]3CCc4cc(OC)ccc4[C@H]3CC[C@@]21C`: the Potency result is “inactive”.

For the compound `Cc1cn([C@H]2C[C@H](F)[C@@H](CO)O2)c(=O)[nH]c1=O`, the Potency result was “inactive”.

`O=C(Nc1ccc([N+](=O)[O-])cc1)Nc1ccc([N+](=O)[O-])cc1`: the Potency entry is “inactive”.

Consider `O=C(O)Cc1csc(-c2ccc(Cl)cc2)n1`, for which the Potency result was “inactive”.

On to `COc1cc([C@H]2Oc3cc([C@H]4Oc5cc(O)cc(O)c5C(=O)[C@@H]4O)ccc3O[C@@H]2CO)ccc1O`, for which the Potency entry was “inactive”.

Regarding `CC(=O)O[C@]1(C(C)=O)CC[C@H]2[C@@H]3C=C(Cl)C4=CC(=O)CC[C@]4(C)[C@H]3CC[C@@]21C`, the Potency result was “inactive”.

Consider `CCNC(=O)NCc1cccc(Cl)c1`, for which the Potency entry was “inactive”.

The test system of another assay is WaGa. The assay is described as above. The settings on record: MCC and control cell lines, CellTiter-Glo viability, 72 h; series mostly up to 46 µM. The essentials: as §1
For `CCCN(CCC)S(=O)(=O)c1ccc(C(=O)O)cc1`, the Potency result is “inactive”.

Consider `CC(C)Cc1ccc(CC(=O)O)cc1`, for which the Potency result was “inactive”.

Take `CC(C)(C)NCC(O)COc1cccc2c1C[C@H](O)[C@H](O)C2` (stereo partly drawn): the Potency entry was “inactive”.

Take `OCc1ccccn1`: the Potency entry is “inactive”.

As to `Cc1cc(C)cc(OCC2CNC(=O)O2)c1` (stereo not drawn), the Potency result was “inactive”.

For the compound `O=[N+]([O-])c1ccc(/C=N\O)o1`, the Potency is 23700 nM (active).

For `CC(=O)NCCCCCC(=O)O`, the Potency result was “inactive”.

As for `O=C1C(CCS(=O)c2ccccc2)C(=O)N(c2ccccc2)N1c1ccccc1` (stereo not drawn), the Potency result is “inactive”.

With `CC(=O)Nc1ccc(OCC(O)CNC(C)C)cc1` (stereo not drawn), the Potency entry was “inactive”.

Consider `NS(=O)(=O)c1ccc(Cl)c(S(N)(=O)=O)c1`, for which the Potency result is “inactive”.

On to `C[N+]12CCC(CC1)C(OC(=O)C(O)(c1ccccc1)c1ccccc1)C2` (stereo not drawn), for which the Potency entry is “inactive”.

`CCN1CCN(C(=O)N[C@@H](C(=O)N[C@@H]2C(=O)N3C(C(=O)O)=C(CSc4nnnn4C)CS[C@H]23)c2ccc(O)cc2)C(=O)C1=O`: the Potency result was “inactive”.

On to `O=C(O)P(=O)(O)O`, for which the Potency entry was “inactive”.

As to `C=C1c2cccc(O)c2C(O)=C2C(=O)[C@]3(O)C(O)=C(C(N)=O)C(=O)[C@@H](N(C)C)[C@@H]3[C@@H](O)[C@H]12`, the Potency result was “inactive”.

On to `Nc1ccc(C(=O)NCC(=O)O)cc1`, for which the Potency result was “inactive”.

In the case of `C#C[C@]1(O)CC[C@H]2[C@@H]3CCc4cc(OC)ccc4[C@H]3CC[C@@]21C`, the Potency entry was “inactive”.

With `Cc1cn([C@H]2C[C@H](F)[C@@H](CO)O2)c(=O)[nH]c1=O`, the Potency entry is “inactive”.

Take `O=C(Nc1ccc([N+](=O)[O-])cc1)Nc1ccc([N+](=O)[O-])cc1`: the Potency entry is “inactive”.

`O=C(O)Cc1csc(-c2ccc(Cl)cc2)n1`: the Potency entry was “inactive”.

In the case of `COc1cc([C@H]2Oc3cc([C@H]4Oc5cc(O)cc(O)c5C(=O)[C@@H]4O)ccc3O[C@@H]2CO)ccc1O`, the Potency entry is “inactive”.

For the compound `Nc1nc(Cl)nc2c1ncn2[C@@H]1O[C@H](CO)[C@@H](O)[C@@H]1F`, the Potency is 94.4 nM (active).

Turning to `CC(=O)O[C@]1(C(C)=O)CC[C@H]2[C@@H]3C=C(Cl)C4=CC(=O)CC[C@]4(C)[C@H]3CC[C@@]21C`, the Potency result is “inactive”.

Regarding `CCNC(=O)NCc1cccc(Cl)c1`, the Potency result was “inactive”.
